PubChem BioAssay (Tox21)
Values joined by “and” are separate entries in the source; they are usually repeats but may differ in a detail not shown here. Equal values may be shown once. Records with an inconclusive call do not appear. A call without a number means that no potency is given here. Active and inactive are the calls of the source. Calls follow the shape of the dose curve; as a rule, active = well fitted cell-killing curve with a large enough effect in the repeat runs; inconclusive = weak or mixed curves, or effect the other way; inactive = flat fitted curve, though single readings scatter.

experiment: qHTS RealTime-Glo MT Cell Viability Assay in HEK293 cells - 32 hour (AID 1224868); conditions: RealTime-Glo luminescence; series mostly up to 76.8 µM; also: nearly all actives have a fitted effect of over 50% in size; as to activity change, negative = cytotoxic: top concentration of the series differs between compounds
Text: National Center for Advancing Translational Sciences [NCATS]
NIH Chemical Genomics Center [NCGC]
U.S. Environmental Protection Agency [EPA]
National Institutes of Environmental Health Sciences [NIEHS]
National Toxicology Program [NTP]
U.S. Food and Drug Administration [FDA]
Measure of cell viability is critical in the cell-base assay. Analysis of cell viability is necessary for the characterization of cell responses to cytotoxic drugs and environmental stress. A RealTime-Glo MT Cell Viability Assay to monitor cell viability in real time of continues cell culture during 40 hours of compound treatment was used to screen Tox21 10K library compounds in Hek293 cells. The RealTime-Glo MT Cell Viability Assay is a nonlytic, homogeneous, bioluminescent method to measure cell viability in real time using a simple, plate-based method. The assay involves adding NanoLuc luciferase and a cell-permeant prosubstrate to cells in culture. Viable cells reduce the proprietary prosubstrate to generate a substrate for NanoLuc luciferase. This substrate diffuses from cells into the surrounding culture medium, where it is rapidly used by the NanoLuc Enzyme to produce a luminescent signal. The signal correlates with the number of viable cells, making the assay well suited for cytotoxicity studies.
Tox21 Assay Protocol Summary:
The mixture of Hek293 cell suspension and reagents were dispensed at 600cells/6 ul/well in 1536-well tissue culture treated black solid bottom plates using a Multidrop dispenser. After the assay plates were incubated at a 37 C/5% CO2 incubator for 5 hours, 23 nL of compounds dissolved in DMSO, positive and negative controls was transferred to the assay plate by a pintool work station. The plates were incubated at 37 C for 40 hours. The luminescence intensity were measured at 0h, 8h, 16h, 24h, 32h and 40h time points using ViewLux plate reader during compound treatment.
Potency is read from the fitted curve at half-maximal effect.

| Compound | Potency | activity change, negative = cytotoxic |
| --- | --- | --- |
| Nc1nc(-c2ccccc2)cs1 | inactive |  |
| CCCCCCCCCCOC(=O)c1ccccc1C(=O)OCCCCCCCC | inactive |  |
| O=C(O)c1cc(N=Nc2ccc([N+](=O)[O-])cc2)ccc1O | inactive |  |
| O=C(O)c1cc(-c2ccc(F)cc2F)ccc1O | inactive |  |
| CC(C)CCCCCOC(=O)CCS | inactive |  |
| c1ccsc1 | inactive |  |
| O=c1c(O)c(-c2ccc(O)cc2O)oc2cc(O)cc(O)c12 | inactive |  |
| O=C(O)CN(CCN(CC(=O)O)CC(=O)O)CC(=O)O |  | 9.19% [at 2.72 µM] (inactive) |
| Sc1nc2ccccc2s1 | inactive |  |
| CN1CCN(Cc2cc(-c3ccc4[nH]c(=O)oc4c3)co2)[C@@H](c2ccc(F)cc2)C1 | 21.1 µM (active) |  |
| O=C(O)O |  | 0.187% [at 6.97 µM] (inactive) |
| CC1(C)CC(O)CC(C)(C)N1 | inactive |  |
| CCCC1CCC(=O)CC1 | inactive |  |
| OC[C@@H](O)[C@@H](O)CO | inactive |  |
| CCOc1ccc2ccccc2c1C(=O)N[C@@H]1C(=O)N2[C@@H]1SC(C)(C)[C@@H]2C(=O)O | inactive |  |
| COC(=O)Nc1nc2ccc(C(=O)c3ccccc3)cc2[nH]1 | 0.848 µM (active) |  |
| Clc1nnc(Cl)c2ccccc12 | inactive |  |
| C=CC(=O)OCCOC(=O)C=C | 43.6 µM (active) |  |
| CN(C)Cc1ccccc1O | inactive |  |
| COC(=O)c1ccccc1OC | inactive |  |

| Compound | Potency | activity change, negative = cytotoxic |
| --- | --- | --- |
| C1CCC(SSC2CCCCC2)CC1 | inactive |  |
| CC(=O)Oc1cc2c(s1)CCN(C(C(=O)C1CC1)c1ccccc1F)C2 (stereo not given) | inactive |  |
| CCCCC(CC)CN1CN(CC(CC)CCCC)CC(C)(N)C1 (stereo not given) | 8.49 µM (active) |  |
| CN(C)c1ccc(C(=C2C=CC(=[N+](C)C)C=C2)c2ccc(N(C)C)cc2)cc1 | 2.74 µM (active) and 6.92 µM (active) and 2.39 µM (active) |  |
| Cc1c(F)c(N2CCNC(C)C2)cc2c1c(=O)c(C(=O)O)cn2C1CC1 (stereo not given) | inactive |  |
| CCCC(=O)OCCc1ccccc1 | inactive |  |
| OC/C=C/CO | inactive |  |
| O=S(=O)(O)c1ccc(Nc2nc(Nc3ccc(/C=C/c4ccc(Nc5nc(Nc6ccc(S(=O)(=O)O)cc6)nc(N(CCO)CCO)n5)cc4S(=O)(=O)O)c(S(=O)(=O)O)c3)nc(N(CCO)CCO)n2)cc1 | inactive |  |
| c1ccc(SSc2ccccc2)cc1 | inactive |  |
| Oc1c(I)cc(Cl)c2cccnc12 | 24.5 µM (active) |  |
| CC(=O)CC(=O)Nc1ccc(S(=O)(=O)O)cc1 | inactive |  |
| CC(=O)[C@H]1CC[C@H]2[C@@H]3CCC4=CC(=O)CC[C@]4(C)[C@H]3CC[C@]12C | 13.7 µM (active) and 17.4 µM (active) |  |
| CCCCCc1ccc(Cl)cc1 | 15.5 µM (active) |  |
| O=c1[nH]c2ccccc2n1CCCN1CCN(C(c2ccccc2)c2ccccc2)CC1 | 12 µM (active) |  |
| CCC(CC)C(C)CCOC(C)=O (stereo not given) | inactive |  |
| C=Cc1ccccc1C=C | inactive |  |
| CCc1cccc(CC)c1NC(=O)CN(CC(=O)O)CC(=O)O | inactive |  |
| Clc1sc(Cl)c(Cl)c1Cl | inactive |  |
| CCc1ccc(Br)cc1 | inactive |  |
| CC(=O)c1ccc(C(C)=O)cc1 | inactive |  |
